# Assay outcomes (PubChem BioAssay)
# Only a selection was taken, and hits are over-represented in it overall.
# Pf Dd2 growth: blocks in vitro growth of P. falciparum Dd2. P. falciparum Dd2 growth, SYBR Green, 72 h. Potency, µM (series often up to 28.9 µM), for inactives: at the top dose activity, negative = inhibition, usual class: inhibitors. 120,000 compounds, 4.3% hits. AID 1347417; active = well fitted inhibition curve with a large enough effect;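 also: plate controls were DMSO vehicle for no effect and reference drug for full effect; nearly all actives have a fitted effect of over 65% in size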
#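 Readout: SYBR Green fluorescence, 485 nm excitation, 535 nm emission, after ~16 h lysis at 37C. Before that, Dd2-infected red cells (2.5% hematocrit) grew 72 h with compound, 29 uM top final concentration.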
# * = called active by the depositor; i = inactive; [ ] = dose if it differs, or a comment. Potency is read from the fitted curve at half-maximal effect.
SMILES,Pf Dd2 growth
C[C@]1(CO)C2CC[C@@H](O)[C@@H](CC(=O)N3CCC[C@H]3CO)[C@]2(C)CC[C@H]1OC(=O)Nc1ccc(Cl)c(Cl)c1 (stereo partly drawn),-10%
O=C(c1ccccc1Cl)N1CCN(c2cc(-c3ccccc3)[nH]n2)CC1,i
CCC(C)C(=O)NC1CCN(c2cnn(Cc3ccccc3)c(=O)c2)CC1 (stereo not drawn),-19%
Cc1occc1C(=O)N1C[C@@H](C(=O)O)C[C@H](C(=O)NCc2ccccn2)C1,-16%
COCCCNC(=O)c1nc2nc(-c3ccccc3)c(Cl)cc2n1C,-27%[44.1 µM]
Cc1cc2nc3n(c(=O)c2n1CC(=O)Nc1ccccc1F)CCCCC3,-24%
CN(C)c1nc2c(c(=O)[nH]1)CCN(Cc1cc(F)ccc1F)CC2,19%[5.79 µM]
CCOc1ccccc1NC(=O)N1CCC(Cc2noc(C3CCOCC3)n2)C1 (stereo not drawn),7.9µM*
Cc1cc(-c2ccnc(-c3nnc(C)n3CCc3ccccc3)c2)ccn1,i
COC(=O)c1[nH]ncc1CN1CCCC2(C1)CN(C)C(=O)O2 (stereo not drawn),-10%
CCOC(=O)N1CCc2c(sc3c2c(=O)n(-c2ccc(CC)cc2)c(=O)n3CC(=O)c2ccc(F)cc2)C1,7.9µM*
Cc1ccccc1-c1cc(C(=O)NCc2cccnc2)c2c(c1)N(C)CCO2,-11%[44.1 µM]
CC(C)(C)c1ccc(-c2cc(C[C@H]3CNCC[C@H]3CC(=O)NCCN3CCOCC3)no2)cc1,10µM*
O=C(CCCn1c(=O)[nH]c2ccccc2c1=O)N1CCN(c2ccccc2)CC1,10µM*
Cc1ccc(-c2nnc(Nc3ccc(S(N)(=O)=O)cc3)c3ccccc23)cc1S(=O)(=O)N1CCCCC1,19%
CO[C@@H]1C[C@H]2C(=O)Nc3ccc(-c4ccccc4F)cc3C(=O)N2C1,-20%[44.1 µM]
CCCN1C(=O)CCc2cc(NC(=O)c3ccc4c(c3)OCO4)ccc21,-30%
Cc1ccc(C)c(Cn2c(=O)n(Cc3ccc(C(=O)NC4CCN(Cc5ccccc5)CC4)cc3)c(=O)c3ccccc32)c1,-3%
Cc1ccc(-c2ccc3nnc(CNC(=O)CSc4ccncc4)n3n2)cc1,-7%
CCNC(=O)N[C@@H]1C=C[C@@H](c2c(C)nn(-c3ccc(OC)cc3)c2C)C1,10µM*
O=C(c1ccc2c(c1)OCO2)N1CCC2(CC1)NC(=O)N(c1ccc(F)cc1)N2,8%
COc1ccc(C(=O)NCCn2cccc2-c2nc(-c3ccccc3)no2)cc1F,5µM*
O=C(NC1CCN(Cc2ccccc2)CC1)c1ccc(Cn2c(=O)c3ccccc3n(Cc3ccc(F)cc3)c2=O)cc1,10µM*
O=C(C1CC1)N1C[C@@H]2OCC(=O)N(Cc3ccc(F)cc3)[C@@H]2C1,52%[44.1 µM]
C[C@]1(CO)[C@H]2Cc3sc(NC(=O)c4ccco4)nc3[C@@H](CC(=O)Nc3ccccc3)[C@]2(C)CC[C@H]1O,7.1µM*
SMILES,Pf Dd2 growth
CCCC1=Nc2cc(C(=O)NCCCN(CC)CC)ccc2Sc2ccccc21,-8%
O=C(Cn1ccn2nc(-c3ccc(F)cc3)c(CO)c2c1=O)Nc1ccccc1C(F)(F)F,-15%
O=C1Cc2c(-c3ccccc3OCc3ccccc3)n[nH]c2CN1Cc1ccccn1,10µM*
CS(=O)(=O)N1CCCN(C(=O)C2CCOCC2)CCNC(=O)CC1c1ccccc1 (stereo not drawn),18%
CCC1CCCCN1CCCNC(=O)c1c(O)nc2ccccn2c1=O (stereo not drawn),-5%
Cc1ccc(SC2CCN(C(=O)c3cn(CCc4ccccc4)nn3)CC2)cc1,-4%
CCOc1ccc(C(=O)Nc2c(C(=O)N3CCN(c4ccccc4F)CC3)oc3ccccc23)cc1,-9%
CN1C(=O)C2(SCC(=O)N2c2ccc(Cl)cc2)c2ccccc21 (stereo not drawn),i
CSc1ncccc1C(=O)N[C@@H]1CCOC[C@H]1Oc1ccc(C#N)cc1,-10%
CCOc1ccccc1CN1CCC2(CCN(C(C)=O)CC2)Oc2ccccc21,-27%
CN(C)c1cccc(Oc2nnnn2[C@H]2CO[C@H]3[C@@H]2OC[C@@H]3NC(=S)Nc2cccc(C#N)c2)c1,i
CCOC(=O)c1sc(NC(=O)C2c3ccccc3Oc3ccccc32)c(C#N)c1C,-18%
O=C(CCC1CCN(c2cc(NC3CC3)ncn2)CC1)N1CCN(c2ccccc2F)CC1,-10%
O=C(NC1CCN(c2cc(-c3ccc(Cl)cc3)[nH]n2)C1)c1ccc2[nH]ccc2c1 (stereo not drawn),i
COc1ccc(-n2nc3n(c2=O)CCN([S+](=O)([O-])c2cccc(OC)c2)C3)cc1,-17%
O=C(N[C@H](c1cccs1)C1CC(O)C1)c1cnn2cc(CCO)cnc12 (stereo partly drawn),1%
COc1cccc(-c2cc(C3CCN(C(=O)Nc4cccc(Cl)c4C)CC3)[nH]n2)c1,i
COCCn1c(C)cnc1C1CCNC1 (stereo not drawn),19%
CCOc1cc(CNc2ccc(C(=O)O)cc2)ccc1OCc1ccccc1,6%
CC(C)CN1C[C@@H](C(=O)O)C[C@@H](C(=O)Nc2ccc(F)cc2)C1,3%
COCCOc1ccc(C(=O)N[C@@H]2CN(C(=O)NCc3ccccc3)CCC[C@H]2O)cc1,17%
O=C(CCn1ccn2nc3c(c2c1=O)CCCC3)NCc1ccco1,-4%
Cc1nn(C(=O)CCCC(=O)N2CCC(Cc3nncn3C(C)C)CC2)c2ccccc12,-10%
COc1ccccc1-c1ccc2ncc(Nc3cccc(N[S+](C)(=O)[O-])c3)n2n1,i
Cc1nc(-c2c3n(c(=O)n(CC(=O)Nc4ccccc4F)c2=O)CCCC3)no1,10%
SMILES,Pf Dd2 growth
O=C(CSc1nc2ccccc2n1Cc1ccccc1F)NCc1ccccc1,-2%
Cc1nn2c(c1-c1ccccc1OCc1ccccc1)N(C(=O)CCc1cccnc1)CCC2,i
Cc1ccc(S(=O)(=O)N(CC(O)Cn2c3ccccc3c3ccccc32)c2cccc(C(=O)N(C)C)c2)cc1 (stereo not drawn),8.9µM*
O=C(Nc1ccc2ncnc(N3CCCCC3)c2c1)c1cc(F)cc(F)c1,-20%
CCOC(=O)c1c(C)oc2nc(C)nc(NCCCN3CCN(c4ccccc4)CC3)c12,-13%
COc1ccc(-c2ccc3c(c2)C(=O)N2CCN(C(=O)c4ccccc4)C[C@@H]2C(=O)N3)cc1,5µM*
COC1CCC12CCN(C(=O)c1cccc(C#N)c1)CC2 (stereo not drawn),15%
CC(=O)c1ccc(NC(=O)c2cnn(-c3cccc(F)c3)c2-n2cccc2)cc1,4%
Cc1ccc(C(=O)NCc2cccnc2Oc2ccccc2)cn1,2%
O=C(Cn1nnc(-c2ccc(Cl)cc2)n1)NCc1ccc(F)cc1,-4%
COC(=O)[C@H]1CN(C(=O)c2cccnc2)CCN1C(=O)CSC,-6%[44.1 µM]
COCCN1C(=O)[C@@H]2C[C@@H](CN2Cc2cccc(OC)c2)Oc2ccccc21,10µM*
COCc1ccc2c(c1)c(OC(C)(C)C(=O)NC1CC1)nn2Cc1ccccc1,i
CCCNC(=O)N(C1CCOCC1)C1CCN(C(=O)Nc2c(F)cccc2F)CC1,-9%
Cc1ccc2nc(Cl)c3cc(C(=O)N4CCCCC4)sc3c2c1,-26%
O=C(c1ccc2ncccc2c1)N1CCC2(CC1)CC(CO)N(C(=O)c1ccccc1)C2 (stereo not drawn),-16%
CC(C)(C)C1CCC2(CC1)NC(=O)N(CC(=O)Nc1ccc3c(c1)OCCO3)C2=O (stereo not drawn),7.9µM*
COc1ccc(-c2nc(C3CC3)nc3c2CCN(Cc2ccc(NC(C)=O)cc2)CC3)cc1,8.9µM*
CCNC(=O)N1CCCC1c1noc(CCC(=O)NCC(C)C)n1 (stereo not drawn),6%
